# Results as given in PubChem BioAssay (EPA / NIEHS).
# Results filed as inconclusive are left out. Active and inactive are the calls of the source. How the source made its calls, unless noted: active means hit-call score of the fitted dose curve at least 0.9, where 1 is the maximum; inactive means score below 0.9.
# Legend:
# [1] = CCTE_Shafer_MEA_acute_spike_number: CCTE's Neural Acute Assay for Total Number of Spikes, Shafer Lab (AID 2284008);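 on AC50: curve fitted for decrease in spike count so AC50 reflects inhibitors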
# Outline: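 Cortical neurons from rat, matured to DIV 13 or 15 on microelectrode arrays, are recorded at 37 C before and during 40-min exposure to 0.03-40 uM compound. Wells need >/= 10 active electrodes.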
# [2] = CCTE_Shafer_MEA_acute_firing_rate_mean: CCTE's Neural Acute Assay for Mean Firing Rate, Shafer Lab (AID 2284009);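 further: analyzed for loss of signal so actives lower firing rate relative to DMSO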
# Outline: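 Primary rat cortical neurons on 16-electrode MEA wells were exposed on DIV 13 or 15 to compound (0.03-40 uM). Spike counts per recording time, averaged over electrodes, were compared between 40-min baseline and 40-min post-exposure recordings as percent change.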
# [3] = CCTE_Harrill_HTTr_Viability_MCF7: CCTE's 6-hour Cell Viability Assessment for the High-Throughput Transcriptomics (HTTr) Platform, in MCF-7 cells cultured in DMEM + 10% fetal bovine serum, Harrill Lab (AID 2284010)
# Outline: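 Read-out is propidium iodide gain of signal by high-content imaging, reflecting membrane integrity loss. Measurements are taken 6 h after dosing, eight concentrations per chemical, with DMSO serving as baseline for bidirectional curve fitting.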
# [4] = CCTE_Harrill_HTTr_Apoptosis_MCF7: CCTE's 6-hour Apoptosis Assessment for the High-Throughput Transcriptomics (HTTr) Platform, in MCF-7 cells cultured in DMEM + 10% fetal bovine serum, Harrill Lab (AID 2284011)
# Outline: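 Cells are dosed with test chemicals at eight concentrations and imaged 6 hours later for caspase-3/7 activity using a green fluorogenic detection reagent. Activity is fitted in both directions against DMSO controls.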
# [5] = CCTE_Harrill_HTTr_CellCount_MCF7: CCTE's Cell Proliferation Assessment for the High-Throughput Transcriptomics (HTTr) Platform, Harrill Lab (AID 2284012; active means hit-call score of the fitted dose curve at least 0.9, where 1 is the maximum;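 further: cells exposed to compound for six hours; intended direction is loss of nuclei count meaning fewer cells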)
# Outline: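 Cell count served as viability reporter: loss of Hoechst-stained nuclei, counted by high content imaging, marks decreased growth or survival. Exposure was 6 h in MCF-7 cells across eight concentrations, with DMSO as baseline.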
# [6] = CCTE_Shafer_MEA_acute_burst_number: CCTE's Neural Acute Assay for Single-Electrode Bursts, Shafer Lab (AID 2284013)
# Outline: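 Primary rat cortical neurons on 16-electrode MEA wells, DIV 13 or 15, exposed to compound (0.03-40 uM; ≥3 wells); 40-min recordings at 37 C before and after treatment. Burst count expressed as percent change from baseline, DMSO as negative control.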
# [7] = CCTE_Shafer_MEA_acute_burst_duration_mean: CCTE's Neural Acute Assay for Mean Burst Duration, Shafer Lab (AID 2284014);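 further: hits are decreases in mean burst duration relative to DMSO controls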
# Outline: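 Mean burst duration was compared between a 40 min baseline and a 40 min recording in the presence of compound (0.03-40 uM, 37 C), giving percent change per well. Cultures were rat cortical neurons at DIV 13 or 15; wells needed ≥10 active electrodes.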
# [8] = CCTE_Shafer_MEA_acute_interburst_interval_mean: CCTE's Neural Acute Assay for Mean Interburst Interval, Shafer Lab (AID 2284016);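 further: percent change of mean interburst interval versus each well's own pre-dose baseline; curves fitted for decrease in interburst interval relative to DMSO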
# Outline: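 MEA recording of spontaneous network bursting in primary rat cortical cultures; mean interburst interval was compared before and after a 40-min compound exposure (0.03-40 uM) and expressed as percent change, relative to DMSO.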
# [9] = CCTE_Shafer_MEA_acute_burst_percentage_std: CCTE's Neural Acute Assay for Standard Deviation of Burst Percentage, Shafer Lab (AID 2284018);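 further: fitted in the negative direction so actives lower burst percentage SD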
# Outline: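 Value is percent change from baseline in the across-electrode SD of spikes-in-bursts percentage, wells with >/= 10 active electrodes. Acute 40-min exposure to 0.03-40 uM on DIV 13 or 15 rat cortical cultures, recorded at 37 C after 40-min baseline.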
# [10] = CCTE_Shafer_MEA_acute_per_network_burst_spike_number_mean: CCTE's Neural Acute Assay for Average Number of Spikes in a Network Burst, Shafer Lab (AID 2284019)
# Outline: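 Percent change from baseline in mean spikes per network burst, spikes detected at 8x rms noise. Each compound at 0.03-40 uM in at least three wells of rat cortical cultures, recorded 40 min before and 40 min during exposure.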
# [11] = CCTE_Shafer_MEA_acute_per_network_burst_spike_number_std: CCTE's Neural Acute Assay for Standard Deviation of Number of Spikes in a Network Burst, Shafer Lab (AID 2284020);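 further: fitted for decrease in spike-number SD versus DMSO so actives lower it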
# Outline: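 Endpoint: percent change from 40 min baseline in standard deviation of spikes per network burst, after 40 min compound exposure (0.03-40 uM, 37 C). Cortical rat neurons on MEA at DIV 13 or 15; spikes detected at 8x rms noise, 300-5000 Hz band-pass.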
# [12] = CCTE_Shafer_MEA_acute_per_network_burst_electrodes_number_mean: CCTE's Neural Acute Assay for Mean Number of Electrodes in a Network Burst, Shafer Lab (AID 2284021);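 further: curves fitted for decreases only so hits reduce electrodes per burst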
# Outline: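 Cultures of rat cortex neurons were exposed on DIV 13 or 15 to compounds at 0.03-40 uM in at least three wells each. Activity over 40 min before and 40 min after exposure at 37 C gave the percent change in electrodes per network burst.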
# [13] = CCTE_Shafer_MEA_acute_network_burst_percentage: CCTE's Neural Acute Assay for Percentage of Network Bursts, Shafer Lab (AID 2284022);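 further: rat primary cortical neuron networks on multiwell MEA recorded 40 min; curves fitted for loss so actives lower network burst percentage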
# Outline: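 Cortical neurons from rat were grown over microelectrode arrays and used on day 13 or 15 in vitro. Wells with at least 10 active electrodes received test chemical at 0.03-40 uM. Activity during 40 min of exposure was compared with the preceding 40-min baseline.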
# [14] = CCTE_Shafer_MEA_acute_cross_correlation_area: CCTE's Neural Acute Assay for Area of Cross Correlation, Shafer Lab (AID 2284024);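 further: area under pooled inter-electrode spike cross-correlation near zero lag as percent change from own baseline; curves fitted for loss of cross-correlation area so actives lower synchrony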;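 on outcome: rat primary cortical neuron networks on 48-well MEA at DIV 13 or 15 with 40 min exposure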
# Outline: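 Acute exposure of mature rat cortical networks (day 13 or 15 post-plating) to 0.03-40 uM compound. Spontaneous spiking on MEA, 40 min pre- and post-dose at 37 C.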
# [15] = CCTE_Shafer_MEA_acute_cross_correlation_HWHM: CCTE's Neural Acute Assay for Cross Correlation at Half Width at Half Maximum, Shafer Lab (AID 2284026);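 further: spontaneous network firing of rat primary cortical neurons on multiwell microelectrode arrays; percent change per well from pre-dose baseline in spike cross-correlogram half width; hits are a decrease in cross-correlogram half width relative to DMSO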
# Outline: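 Primary cortex (rat), MEA, DIV 13/15; compound 0.03-40 uM; 40 min pre + 40 min post at 37 C; spike threshold 8x rms; wells need ≥10 active electrodes; endpoint = % change in cross-correlogram HWHM vs baseline, DMSO negative control.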
# [16] = molecular target: Estrogen receptor (Homo sapiens) (UniProt P03372); assay: CCTE_Deisenroth_AIME_96WELL_LUC_Active: CCTE's 96-well Estrogen Receptor Transactivation Assay with AIME metabolic competence (ERTA luciferase; metabolism positive), Deisenroth Lab (AID 2284023; active means hit-call score of the fitted dose curve at least 0.9, where 1 is the maximum)
# Estrogen receptor (Homo sapiens), sequence (P03372 whole entry, looked up): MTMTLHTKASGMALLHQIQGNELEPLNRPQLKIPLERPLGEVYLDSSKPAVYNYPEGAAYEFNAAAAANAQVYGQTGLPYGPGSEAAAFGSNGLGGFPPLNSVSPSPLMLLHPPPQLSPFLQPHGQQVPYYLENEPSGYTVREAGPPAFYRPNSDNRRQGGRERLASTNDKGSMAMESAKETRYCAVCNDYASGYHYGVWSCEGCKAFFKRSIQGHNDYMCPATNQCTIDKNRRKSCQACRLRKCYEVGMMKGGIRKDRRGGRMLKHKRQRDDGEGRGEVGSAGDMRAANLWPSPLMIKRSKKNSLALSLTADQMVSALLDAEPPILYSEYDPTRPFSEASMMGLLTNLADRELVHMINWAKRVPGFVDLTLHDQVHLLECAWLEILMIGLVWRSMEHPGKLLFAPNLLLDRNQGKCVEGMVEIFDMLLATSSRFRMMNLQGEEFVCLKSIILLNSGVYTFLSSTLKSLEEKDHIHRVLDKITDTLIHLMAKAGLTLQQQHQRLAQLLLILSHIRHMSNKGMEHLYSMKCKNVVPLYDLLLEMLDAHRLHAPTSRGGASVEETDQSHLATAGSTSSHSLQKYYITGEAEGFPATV
# Outline: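 Metabolism-positive mode: induced rat hepatic S9 in alginate microspheres conditions test solutions (0.002 - 200 uM, 10 points) for 2 hours. VM7Luc4E2 ER luciferase reporter cells then exposed 24 h; positive-direction fit against 17beta-estradiol, n=4 typical.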
# [17] = molecular target: Estrogen receptor (Homo sapiens) (UniProt P03372); assay: CCTE_Deisenroth_AIME_96WELL_LUC_Inactive: CCTE's 96-well Estrogen Receptor Transactivation Assay without AIME metabolic competence (ERTA luciferase; metabolism negative), Deisenroth Lab (AID 2284025; active means hit-call score of the fitted dose curve at least 0.9, where 1 is the maximum)
# Outline: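 Metabolism-negative arm: chemicals (0.002–200 uM, 10 points) incubated 2 h with alginate-water microspheres, then medium moved onto VM7Luc4E2 cells for 24 h luciferase read-out. Positive direction vs 17beta-estradiol; n≥4 experiments.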
compound,measurement,setting,value
c1ccc(OCCOc2ccccc2)cc1,outcome,[1],inactive
same,outcome,[2],inactive
same,outcome,[3],inactive
same,outcome,[4],inactive
same,outcome,[5],inactive
same,outcome,[6],inactive
same,outcome,[7],inactive
same,outcome,[8],inactive
same,outcome,[9],inactive
same,outcome,[10],inactive
same,outcome,[11],inactive
same,outcome,[12],inactive
same,outcome,[13],inactive
same,outcome,[14],inactive
same,outcome,[15],inactive
CCCCOCCOCCOCCO,outcome,[3],inactive
same,outcome,[4],inactive
CCOC(=O)COC(=O)c1ccccc1C(=O)OCC,outcome,[3],inactive
same,outcome,[4],inactive
CCn1cc(C(=O)O)c(=O)c2ccc(C)nc21,AC50,[1],3 nM (active)
same,AC50,[2],3 nM (active)
same,outcome,[3],inactive
same,outcome,[4],inactive
same,outcome,[5],inactive
same,AC50,[6],3 nM (active)
same,outcome,[7],inactive
same,outcome,[8],inactive
same,outcome,[9],inactive
same,outcome,[10],inactive
same,outcome,[11],inactive
same,outcome,[12],inactive
same,outcome,[13],inactive
same,AC50,[14],3 nM (active)
same,outcome,[15],inactive
C1COCO1,outcome,[3],inactive
same,outcome,[4],inactive
same,outcome,[5],inactive
c1ccc2scnc2c1,outcome,[3],inactive
same,outcome,[4],inactive
same,outcome,[5],inactive
Brc1cc(Br)cc(Br)c1,outcome,[3],inactive
same,outcome,[4],inactive
same,outcome,[5],inactive
CC(=O)CCC(=O)O,outcome,[4],inactive
Cc1cccc(O)c1,outcome,[3],inactive
same,outcome,[4],inactive
same,outcome,[5],inactive
NC(=O)c1cccnc1,outcome,[3],inactive
same,outcome,[4],inactive
same,outcome,[5],inactive
CC(=O)CC(=O)N(C)C,outcome,[3],inactive
same,outcome,[4],inactive
same,outcome,[5],inactive
OC[C@H]1O[C@@H](O[C@H]2[C@H](O)[C@@H](O)[C@H](O)O[C@@H]2CO)[C@H](O)[C@@H](O)[C@H]1O,outcome,[3],inactive
same,outcome,[4],inactive
same,outcome,[5],inactive
Cc1ccc(C(C)(C)O)cc1,outcome,[3],inactive
same,outcome,[4],inactive
same,outcome,[5],inactive
COc1ccc2[nH]cc(CCNC(C)=O)c2c1,outcome,[3],inactive
same,outcome,[4],inactive
same,outcome,[5],inactive
CC(C)Cc1ccccc1,outcome,[3],inactive
same,outcome,[4],inactive
same,outcome,[5],inactive
NC(N)=NC(N)=NCCc1ccccc1,outcome,[3],inactive
same,outcome,[4],inactive
same,outcome,[5],inactive
CC12CCC(C1)C(C)(C)C2O (stereo unspecified),outcome,[3],inactive
same,outcome,[4],inactive
same,outcome,[5],inactive
CC(=O)C1=C(C)[C@@H]2C[C@@]3(C1)[C@H](C)CC[C@H]3C2(C)C,outcome,[3],inactive
same,outcome,[4],inactive
same,outcome,[5],inactive
CC(C)Cc1ccc(C(C)C(=O)O)cc1 (stereo unspecified),outcome,[4],inactive
COc1ccccc1O,outcome,[3],inactive
same,outcome,[4],inactive
same,outcome,[5],inactive
CN(C)CCCNCCCN(C)C,outcome,[3],inactive
same,outcome,[4],inactive
same,outcome,[5],inactive
Cc1ccncc1,outcome,[4],inactive
Cc1cc(O)c2c(c1)C(=O)c1cc(O)cc(O)c1C2=O,outcome,[3],inactive
same,outcome,[4],inactive
same,outcome,[5],inactive
C=CC(C)CCCC(C)(C)O (stereo unspecified),outcome,[4],inactive
CCCCCCCCCCCCCC(=O)OCC,outcome,[3],inactive
same,outcome,[4],inactive
same,outcome,[5],inactive
CN(C)CCC=C1c2ccccc2CCc2ccccc21,outcome,[4],inactive
COC(=O)C(C)Oc1ccc(Oc2ncc(C(F)(F)F)cc2Cl)cc1 (stereo unspecified),outcome,[3],inactive
same,outcome,[4],inactive
same,outcome,[5],inactive
CN(C)C(=O)Nc1ccccc1,outcome,[3],inactive
same,outcome,[4],inactive
same,outcome,[5],inactive
FC(F)(F)c1ccc(Cl)c(Cl)c1,outcome,[3],inactive
same,outcome,[4],inactive
same,outcome,[5],inactive
CN(C)C,outcome,[3],inactive
same,outcome,[4],inactive
same,outcome,[5],inactive
CCOc1ccc(NC(C)=O)cc1,outcome,[3],inactive
same,outcome,[4],inactive
same,outcome,[5],inactive
COc1ccc(C(C)=O)cc1,outcome,[3],inactive
same,outcome,[4],inactive
same,outcome,[5],inactive
NS(=O)(=O)c1cc(C(=O)O)c(NCc2ccco2)cc1Cl,outcome,[4],inactive
CCCCOC(=O)C(C)OC(=O)CCC (stereo unspecified),outcome,[4],inactive
same,outcome,[5],inactive
CCCCCC1CCC(=O)O1 (stereo unspecified),outcome,[4],inactive
O=C(O)c1cc2ccccc2cc1O,outcome,[4],inactive
same,outcome,[5],inactive
CC(O)CN (stereo unspecified),outcome,[4],inactive
CCCCCCCCCO,outcome,[4],inactive
CC(=O)OC/C=C(C)/C=C/C=C(C)/C=C/C1=C(C)CCCC1(C)C,outcome,[4],inactive
same,outcome,[5],inactive
CCOC(=O)C=Cc1ccccc1,outcome,[4],inactive
NC(N)=S,outcome,[4],inactive
same,outcome,[5],inactive
CCCc1ccc(O)cc1,outcome,[4],inactive
same,outcome,[5],inactive
NC(=O)c1cnccn1,outcome,[4],inactive
CC(=O)N(C)C,outcome,[4],inactive
same,outcome,[5],inactive
[O-]/[N+](=N\O)c1ccccc1,outcome,[4],inactive
same,outcome,[5],inactive
c1ccc(Cc2ccccc2)cc1,outcome,[4],inactive
same,outcome,[5],inactive
same,AC50,[16],74400 nM (active)
same,outcome,[17],inactive
O=C(O)c1cc(C(=O)O)c(C(=O)O)cc1C(=O)O,outcome,[4],inactive
same,outcome,[5],inactive
C[C@H](CCC(=O)O)[C@H]1CC[C@H]2[C@@H]3CC[C@@H]4C[C@H](O)CC[C@]4(C)[C@H]3CC[C@]12C,outcome,[4],inactive
same,outcome,[5],inactive
CCCCCC(=O)O[C@]1(C(C)=O)CC[C@H]2[C@@H]3CCC4=CC(=O)CC[C@]4(C)[C@H]3CC[C@@]21C,outcome,[4],inactive
NC(=O)c1c(Cl)cccc1Cl,outcome,[4],inactive
same,outcome,[5],inactive
CC1=CCC(C(C)(C)O)CC1 (stereo unspecified),outcome,[4],inactive
same,outcome,[5],inactive
O=C1CCCCCCCCCCCC(=O)OCCO1,outcome,[4],inactive
same,outcome,[5],inactive
O=c1cc(-c2ccc(O)cc2)oc2cc(O)cc(O)c12,outcome,[4],inactive
same,outcome,[5],inactive
CC(O)COCC(C)O (stereo unspecified),outcome,[4],inactive
same,outcome,[5],inactive
O=C(O)C1=NN(c2ccc(S(=O)(=O)O)cc2)C(=O)C1,outcome,[4],inactive
same,outcome,[5],inactive
CN1CCc2cccc3c2[C@H]1Cc1ccc(O)c(O)c1-3,outcome,[4],inactive
same,outcome,[5],inactive
CC(=O)C1C(=O)C=C(C)OC1=O (stereo unspecified),outcome,[4],inactive
same,outcome,[5],inactive
Cc1cccc(C)c1,outcome,[4],inactive
same,outcome,[5],inactive
O=C1OC2(c3ccc(O)cc3Oc3cc(O)ccc32)c2ccccc21,AC50,[4],171 nM (active)
same,outcome,[5],inactive
CCCCCCCCCC(=O)OCC,outcome,[4],inactive
same,outcome,[5],inactive
CC(C)(O)CCc1ccccc1,outcome,[4],inactive
same,outcome,[5],inactive
